The source of these data is PubChem BioAssay (EPA / NIEHS).

Results filed as inconclusive are left out. Activity calls are given as the source filed them. How the source made its calls: active means hit-call score of the fitted dose curve at least 0.9, where 1 is the maximum; inconclusive means response in the unintended direction; inactive means score below 0.9.

The experiment is described as follows: ATG_M_32_TRANS: Attagene TRANS-FACTORIAL HepG2 Assay for M32 Transcription Factor (Internal Marker) (AID 2282984). The note with it: HepG2 Attagene TRANS M32 internal marker reporter. As to the method: ATG_TRANS is a cell-based, multiplexed-readout assay that uses HepG2, a human liver cell line, with measurements taken at 24 hours after chemical dosing in a 24-well plate.ATG_M_32_TRANS is one of 30 assay component(s) measured or calculated from the ATG_TRANS assay. It is designed to make measurements of mRNA induction, a form of inducible reporter, as detected with fluorescence intensity signals by Reverse transcription polymerase chain reaction (RT-PCR) and Capillary electrophoresis technology.Data from the assay component ATG_M_32_TRANS was analyzed into 1 assay endpoint. This assay endpoint, ATG_M_32_TRANS, was analyzed in the positive analysis fitting direction relative to DMSO as the negative control and baseline of activity. Using a type of inducible reporter, measures of mRNA for gain-of-signal activity can be used to understand the background control at the transcription factor-level as they relate to the gene . Furthermore, this assay endpoint can be referred to as a secondary readout, because this assay has produced multiple assay endpoints where this one serves a background control function. To generalize the intended target to other relatable targets, this assay endpoint is annotated to the background measurement intended target family, where the subfamily is internal marker.
Human liver HepG2 cells are transiently transfected with multiple reporter transcription units (MRTUs) in 6-well plates using FuGene 6 reagent (Roche; 3 ml FuGene/1 mg DNA). The MRTU constructs are regulated by a cis-regulating element (promoter). […] A major difference between the CIS and TRANS system is that in CIS activities of endogenous TFs are measured, whereas the TRANS assay evaluates changes in activities of exogenous, chimeric NR-Gal4 proteins. […] At the end of 24 hour incubation, total RNA was isolated using TriZol reagent (Invitrogen). The isolated RNA is then reverse-transcribed using oligo(dT) primer and Mo-MLV reverse transcriptase (Invitrogen) with DNAse I (Ambion) treatment for 30 min. The one-tenth of the produced cDNA was amplified by PCR using Taq DNA polymerase (Invitrogen) and two reporter sequence-specific primers. The PCR products were fluorescently labeled by primer extension with 6-arboxyfluorescein (6-FAM) 5'-labeled reporter sequence-specific primer (2 min at 95 C, 20 s at 68 C and 10 min at 72 C) and these products were digested with 5U of HpaI (New England Biolabs) for 2h at 37 C. The fragments were purified using Qiaquick PCR columns (Qiagen), analyzed on an ABI 3130xL genetic analyzer (Applied Biosystems) with peak positions identified by using a set of X-rhodamine (ROX)-labeled MapMarker1000 molecular weight standards (BioVentures). The raw capillary electrophoresis data was processed using Attagraph software (Attagene).
Take `CC1CCC(C(C)(C)S)C(=O)C1` (stereo not given): the molecule was called inactive.

Regarding `Nc1ccnc(=O)[nH]1`, the molecule was called inactive.

For the molecule `O=C(O)CCCC(=O)O`, the molecule was classed as inactive.

With `Cc1c(C(=O)c2c[nH]n(C)c2=O)ccc(S(C)(=O)=O)c1C1=NOCC1`, the outcome was inactive.

Take `CC(C=O)c1ccccc1` (stereo not given): the result was inactive.

Take `CC1=CC(C)C(C=O)CC1` (stereo not given): the outcome was inactive.

As for `CCCCCCCCCCCCCc1ccccc1`, the molecule was called inactive.

As for `CCCCC(=O)O`, the molecule was called inactive.

As to `CCCCCCCCCCCC(=O)OCC`, the molecule was classed as inactive.

`Fc1ccc(Br)cc1`: the outcome was inactive.

For the molecule `O=c1c(O)c(-c2ccc(O)cc2O)oc2cc(O)cc(O)c12`, the molecule was classed as inactive.

As for `Oc1ccc(-c2ccccc2)c(Cl)c1`, the molecule was called inactive.

For `O=C(Nc1ccccc1)c1cc(Cl)ccc1O`, the outcome was inactive.

For `Cn1cccc1`, the molecule was called inactive.

In the case of `CC(C)CCCCCOC(=O)CS`, the molecule was classed as inactive.

Take `Nc1ccc(C(=O)O)cc1`: the result was inactive.

Take `COc1cc(C)ccc1O`: the call was inactive.

As for `CCCCOCCOC(=O)COc1ccc(Cl)cc1Cl`, the outcome was inactive.

As for `CCCCc1ccc(Cl)cc1`, the molecule was classed as inactive.

As to `CCCC/C=C/C=C\C=O`, the call was inactive.

Turning to `O=C(O)/C=C/c1ccccc1`, the result was inactive.

For the molecule `CC/C=C\CCOC(=O)c1ccccc1O`, the molecule was called inactive.

For the molecule `NC(=O)Nc1ccccc1`, the result was inactive.

Regarding `c1ccc2sc(SSN3CCOCC3)nc2c1`, the call was inactive.

`CCc1cccc(C)c1N(C(=O)CS(=O)(=O)O)C(C)COC` (stereo not given): the molecule was classed as inactive.

With `C[Si]1(C)O[Si](C)(C)O[Si](C)(C)O[Si](C)(C)O[Si](C)(C)O1`, the molecule was classed as inactive.

As for `CC1C(C)(C)C2=C(C(=O)CCC2)C1(C)C` (stereo not given), the call was inactive.

With `CC(C)(C)C1CCC(=O)CC1`, the result was inactive.

As to `CCc1occc(=O)c1O`, the molecule was classed as inactive.

On to `CCCCC(CC)COC(=O)/C=C/c1ccc(OC)cc1` (stereo not given), for which the call was inactive.

Take `O=C(Oc1ccccc1)c1ccccc1C(=O)Oc1ccccc1`: the molecule was called inactive.

For `O=C(O)CC(C(=O)O)S(=O)(=O)O` (stereo not given), the molecule was called inactive.

Turning to `CC(=O)OC1CCCCC1`, the molecule was called inactive.

For `CO[Si](CCCS)(OC)OC`, the molecule was classed as inactive.

Take `CCCCC1C(=O)N(c2ccccc2)N(c2ccccc2)C1=O`: the molecule was classed as inactive.

For the molecule `C=CC(=O)OCC(C)OCC(C)OCC(C)OC(=O)C=C` (stereo not given), the outcome was inactive.

As to `Clc1cccnc1`, the molecule was called inactive.

`CO[Si](C)(C)OC`: the molecule was called inactive.

On to `CCCCCCOc1ccc(N)cc1`, for which the call was inactive.

As to `C=CC(C)(O)CC/C=C(\C)CC` (stereo not given), the outcome was inactive.
